Measured values: PubChem BioAssay

Legend:
[1] = test system: Botulinum neurotoxin type F light chain protease (Clostridium botulinum); experiment: Botulinum neurotoxin type F light chain protease inhibition, multiplex microsphere flow cytometry, validation set (AID 588459); conditions: multiplex microsphere protease substrate cleavage assay, at 10 µM, hits give high values
[2] = target: Botulinum neurotoxin type A (Clostridium botulinum) (UniProt P0DPI0); experiment: BoNT/A light chain protease inhibitors, biochemical, multiplex microsphere flow cytometry, validation set (AID 588460); conditions: at 10 µM, hits give high values
[3] = target: Lethal factor (Bacillus anthracis) (UniProt P15917); experiment: Lethal factor protease inhibitors, Bacillus anthracis, multiplex microsphere cleavage assay, validation set (AID 588461); conditions: flow cytometry, at 10 µM, hits give high values

Measured: inhibition

Botulinum neurotoxin type A (Clostridium botulinum), sequence (P0DPI0 whole entry, looked up): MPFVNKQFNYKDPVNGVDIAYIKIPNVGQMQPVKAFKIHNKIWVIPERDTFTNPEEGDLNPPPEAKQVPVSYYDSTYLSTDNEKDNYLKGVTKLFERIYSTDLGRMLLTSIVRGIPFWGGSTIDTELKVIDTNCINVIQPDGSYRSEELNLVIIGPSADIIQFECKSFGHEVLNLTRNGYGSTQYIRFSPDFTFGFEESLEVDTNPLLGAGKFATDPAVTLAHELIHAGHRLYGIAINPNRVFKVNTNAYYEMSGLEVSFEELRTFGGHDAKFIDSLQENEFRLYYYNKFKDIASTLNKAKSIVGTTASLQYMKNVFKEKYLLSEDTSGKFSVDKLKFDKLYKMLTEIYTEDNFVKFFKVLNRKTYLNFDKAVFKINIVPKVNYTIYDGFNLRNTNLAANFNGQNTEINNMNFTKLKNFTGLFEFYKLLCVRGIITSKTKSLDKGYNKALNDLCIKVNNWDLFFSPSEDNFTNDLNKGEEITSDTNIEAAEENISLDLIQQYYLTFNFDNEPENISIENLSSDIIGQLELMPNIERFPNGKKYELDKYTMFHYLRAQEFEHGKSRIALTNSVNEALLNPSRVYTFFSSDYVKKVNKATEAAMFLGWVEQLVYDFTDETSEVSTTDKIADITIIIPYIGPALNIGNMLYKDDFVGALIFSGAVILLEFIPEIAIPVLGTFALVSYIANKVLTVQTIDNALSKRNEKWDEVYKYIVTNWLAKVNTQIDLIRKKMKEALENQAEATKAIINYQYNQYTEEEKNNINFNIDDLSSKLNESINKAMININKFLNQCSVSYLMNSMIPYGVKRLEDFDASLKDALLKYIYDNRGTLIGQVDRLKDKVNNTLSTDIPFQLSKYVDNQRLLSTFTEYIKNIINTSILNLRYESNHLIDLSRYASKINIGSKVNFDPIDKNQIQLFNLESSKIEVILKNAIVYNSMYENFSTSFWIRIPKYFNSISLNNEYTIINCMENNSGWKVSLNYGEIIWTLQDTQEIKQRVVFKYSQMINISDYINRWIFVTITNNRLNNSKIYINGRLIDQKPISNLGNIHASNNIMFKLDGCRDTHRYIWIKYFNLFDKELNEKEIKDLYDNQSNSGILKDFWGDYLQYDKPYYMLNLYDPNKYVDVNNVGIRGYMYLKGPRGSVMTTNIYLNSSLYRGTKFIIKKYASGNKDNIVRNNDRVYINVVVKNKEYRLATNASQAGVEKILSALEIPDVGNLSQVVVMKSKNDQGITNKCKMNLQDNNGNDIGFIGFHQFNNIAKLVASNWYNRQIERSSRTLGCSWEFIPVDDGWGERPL
Lethal factor (Bacillus anthracis), sequence (P15917 whole entry, looked up): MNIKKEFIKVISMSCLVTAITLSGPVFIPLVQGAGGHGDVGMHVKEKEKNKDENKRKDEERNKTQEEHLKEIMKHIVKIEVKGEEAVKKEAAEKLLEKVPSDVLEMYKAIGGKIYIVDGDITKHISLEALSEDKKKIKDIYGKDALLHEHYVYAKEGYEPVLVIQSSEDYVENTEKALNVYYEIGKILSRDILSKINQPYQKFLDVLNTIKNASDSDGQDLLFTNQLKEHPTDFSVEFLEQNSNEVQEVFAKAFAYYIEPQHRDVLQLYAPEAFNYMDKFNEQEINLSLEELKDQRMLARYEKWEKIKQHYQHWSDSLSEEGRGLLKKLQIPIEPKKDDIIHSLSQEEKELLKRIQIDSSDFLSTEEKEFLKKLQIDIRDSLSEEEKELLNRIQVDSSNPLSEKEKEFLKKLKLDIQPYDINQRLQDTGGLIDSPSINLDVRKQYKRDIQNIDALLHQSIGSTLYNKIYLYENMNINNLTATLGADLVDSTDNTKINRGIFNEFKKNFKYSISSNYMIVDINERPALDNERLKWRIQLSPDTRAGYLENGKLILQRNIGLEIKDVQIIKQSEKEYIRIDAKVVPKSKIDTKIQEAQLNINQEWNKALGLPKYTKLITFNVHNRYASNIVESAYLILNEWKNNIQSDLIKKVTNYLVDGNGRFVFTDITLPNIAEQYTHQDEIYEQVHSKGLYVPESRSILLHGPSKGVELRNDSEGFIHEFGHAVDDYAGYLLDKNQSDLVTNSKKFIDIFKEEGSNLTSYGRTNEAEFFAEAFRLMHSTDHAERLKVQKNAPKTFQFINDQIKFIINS

CCn1c(O)c(/C=C2\C=Nc3ccccc32)sc1=O
inactive: [1] 2.3% | [2] 0.3% | [3] -0.8%

CCOC(=O)N1CCc2[nH]c3ccc(C)cc3c2C1
inactive: [1] -1.2% | [2] -1.6% | [3] 1.9%

COc1ccc(OC)c(-n2c(Cn3c(-c4ccccn4)nc4ccccc43)n[nH]c2=S)c1
inactive: [1] -3.4% | [2] -0.4% | [3] -0.7%

O=C1Cc2ccccc2C(c2ccccc2)N1 (centres undefined)
inactive: [1] -0.1% | [2] -0.3% | [3] -3.1%

O=C(Nc1ccccc1C(=O)N1CCCCCC1)c1ccccc1Cl
inactive: [1] -2.3% | [2] 0% | [3] -1.1%

CCCCCC(O)c1cccc(OCc2ccc3ccccc3n2)c1 (centres undefined)
inactive: [1] 0.9% | [2] 0.6% | [3] -0.8%

CCOC(=O)/C=C1\NC(C)(C)Cc2cc(OC)c(OC)cc21
inactive: [1] 0.2% | [2] -0.4% | [3] -2.8%

COc1ccc(-c2coc3cc(OC(=O)N4CCOCC4)ccc3c2=O)cc1
inactive: [1] 4.3% | [2] -1.4% | [3] -0.4%

Cn1c2[n+](c3ccc(Cl)cc3c1=O)Cc1ccccc1-2
inactive: [1] 0.8% | [2] -1% | [3] -7.8%

O=C1N[C@@H](Cc2cnc[nH]2)C(=O)N2CCC[C@@H]12
inactive: [1] 1.2% | [2] 0.3% | [3] -5.3%

CC(C)Oc1cccc(C(=O)N2CCCC2)c1
inactive: [1] 2.3% | [2] -0.3% | [3] -5.2%

C/C(CCc1oc2ccc(Cl)cc2c1-c1ccc(C)o1)=N\O
inactive: [1] 1.6% | [2] -0.7% | [3] -3.2%

Cc1oc(/C=N/NC(=O)CC2(C)OCCO2)cc1Br
inactive: [1] 3.9% | [2] 0.6% | [3] 3.2%
